Inconclusive results are not listed. Activity calls are given as the source filed them. Rule for the calls: active = hit-call score of the fitted dose curve at least 0.9, where 1 is the maximum; inconclusive = response in the unintended direction; inactive = score below 0.9.
Key:
[1] = target: Tyrosine-protein phosphatase non-receptor type 13 (Homo sapiens) (UniProt Q12923); experiment: NVS_ENZ_hPTPN13: NovaScreen (NVS) Enzymatic Assay for human Protein Tyrosine Phosphatase Non-receptor Type 13 (PTPN13) (AID 2283205)
In short: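 Cell-free assay of recombinant human PTPN13 with a fluorescent substrate, product separated by electrophoretic mobility shift and read 0.5 h after dosing. Primary screen at 25 uM in duplicate, then concentration-response up to 50 uM. Loss of signal fitted against DMSO.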

[2] = target: human Protein Phosphatase, Mg2+/Mn2+ Dependent 1A (PPM1A), PPM1A (gene 5494) (UniProt P35813); experiment: NVS_ENZ_hPPM1A: NovaScreen (NVS) Enzymatic Assay for human Protein Phosphatase, Mg2+/Mn2+ Dependent 1A (PPM1A) (AID 2283198)
In short: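 Cell-free recombinant PPM1A phosphatase assay with fluorescent substrate, read 1 h after dosing by electrophoretic mobility shift. Chemicals screened in duplicate at 25 uM, then in concentration-response up to 50 uM; loss of activity versus DMSO.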

[3] = target: Serine/threonine-protein phosphatase PP1-alpha catalytic subunit (Homo sapiens) (UniProt P62136); experiment: NVS_ENZ_hPPP1CA: NovaScreen (NVS) Enzymatic Assay for human Protein Phosphatase 1 Aatalytic subunit Alpha (PPP1CA) (AID 2283200)
In short: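 Recombinant enzyme activity read by fluorescence with electrophoretic mobility shift separating substrate from product, 1.33 h after dosing; loss of signal vs DMSO baseline. Primary screen in duplicate at 25 uM; actives retested in concentration-response up to 50 uM.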

[4] = target: rabbit Imidazoline 2 Central (I2C), CKB (gene 100009085) (UniProt P00567); experiment: NVS_ENZ_rabI2C: NovaScreen (NVS) Enzymatic Assay for rabbit Imidazoline 2 Central (I2C) (AID 2283228)
In short: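 Rabbit brain membranes, cell-free; readout by filter-based scintillation counting 1.5 hours after dosing, loss of signal vs DMSO. Initial duplicate test at 25 uM, then concentration-response with 50 uM top concentration.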

[5] = target: Tyrosine-protein phosphatase non-receptor type 11 (Homo sapiens) (UniProt Q06124); experiment: NVS_ENZ_hPTPN11: NovaScreen (NVS) Enzymatic Assay for human Protein Tyrosine Phosphatase Non-receptor Type 11 (PTPN11) (AID 2283202)
In short: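 Recombinant human PTPN11 activity on a fluorescent substrate, with substrate/product separated by electrophoretic mobility shift; read 0.5 h after dosing, loss of signal vs DMSO. Duplicate 25 uM screen, then concentration-response up to 50 uM.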

[6] = target: Tyrosine-protein phosphatase non-receptor type 12 (Homo sapiens) (UniProt Q05209); experiment: NVS_ENZ_hPTPN12: NovaScreen (NVS) Enzymatic Assay for human Protein Tyrosine Phosphatase Non-receptor Type 12 (PTPN12) (AID 2283204)
In short: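 Single-concentration duplicates (25 uM) preceded singleton concentration-response up to 50 uM for chemicals passing threshold. Cell-free recombinant PTPN12 activity was read 1.33 h after dosing via fluorescence after mobility-shift separation; loss of signal versus DMSO.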

[7] = target: human Protein Tyrosine Phosphatase Non-receptor Type 4 (PTPN4), PTPN4 (gene 5775) (UniProt P29074); experiment: NVS_ENZ_hPTPN4: NovaScreen (NVS) Enzymatic Assay for human Protein Tyrosine Phosphatase Non-receptor Type 4 (PTPN4) (AID 2283208)
In short: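 Cell-free assay of PTPN4 expressed in Sf9 cells, using a fluorescent substrate with product separated by mobility shift; read 1.33 h after dosing. Single-point screen at 25 uM, then concentration-response up to 50 uM. Loss of signal relative to DMSO.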

[8] = target: human Protein Tyrosine Phosphatase Receptor Type B (PTPRB), PTPRB (gene 5787) (UniProt P23467); experiment: NVS_ENZ_hPTPRB: NovaScreen (NVS) Enzymatic Assay for human Protein Tyrosine Phosphatase Receptor Type B (PTPRB) (AID 2283211)
In short: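 Recombinant human PTPRB with a fluorescent substrate, product separated by electrophoretic mobility shift; read 1 h after dosing. Primary screen in duplicate at 25 uM; actives then retested in concentration series; loss of signal versus DMSO.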

[9] = target: human Protein Tyrosine Phosphatase Receptor Type F (PTPRF), PTPRF (gene 5792) (UniProt P10586); experiment: NVS_ENZ_hPTPRF: NovaScreen (NVS) Enzymatic Assay for human Protein Tyrosine Phosphatase Receptor Type F (PTPRF) (AID 2283213)
In short: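 Cell-free fluorescence enzyme assay with recombinant protein and substrate; product separated by electrophoretic mobility shift. Read 1 h after dosing, single 25 uM duplicate screen, then concentration-response up to 50 uM; loss of signal vs DMSO.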

[10] = target: human Sirtuin 2 (SIRT2), SIRT2 (gene 22933) (UniProt Q8IXJ6); experiment: NVS_ENZ_hSIRT2: NovaScreen (NVS) Enzymatic Assay for human Sirtuin 2 (SIRT2) (AID 2283217)
In short: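 Cell-free recombinant human SIRT2, fluorescent substrate with product separated by electrophoretic mobility shift, 1 hr. Screened in duplicate at 25 uM; hits rerun singly in concentration-response up to 50 uM, relative to DMSO.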

[11] = target: human SRC Proto-Oncogene, Non-receptor Tyrosine Kinase (SRC), SRC (gene 6714) (UniProt P12931); experiment: NVS_ENZ_hSRC: NovaScreen (NVS) Enzymatic Assay for human SRC Proto-Oncogene, Non-receptor Tyrosine Kinase (SRC) (AID 2283223)
In short: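 Cell-free kinase activity assay with fluorescent substrate, product separated by electrophoretic mobility shift, read 1 h after dosing. Duplicate single point at 25 uM, then concentration-response up to 50 uM; loss of signal versus DMSO.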

[12] = target: human Vascular Endothelial Growth Factor Receptor 1 (VEGFR1), FLT1 (gene 2321) (UniProt P17948); experiment: NVS_ENZ_hVEGFR1: NovaScreen (NVS) Enzymatic Assay for human Vascular Endothelial Growth Factor Receptor 1 (VEGFR1) (AID 2283226)
In short: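 Cell-free assay of recombinant human VEGFR1 kinase with substrate, measured 1 h after dosing; fluorescence with electrophoretic mobility-shift separation of substrate and product, referenced to DMSO; primary screen at 25 uM in duplicate, actives then run in concentration series.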

[13] = target: Tyrosine-protein phosphatase non-receptor type 14 (Homo sapiens) (UniProt Q15678); experiment: NVS_ENZ_hPTPN14: NovaScreen (NVS) Enzymatic Assay for human Protein Tyrosine Phosphatase Non-receptor Type 14 (PTPN14) (AID 2283206)
In short: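 Cell-free recombinant human PTPN14 with fluorescent substrate, read 0.5 h after dosing by fluorescence and electrophoretic mobility shift separating substrate from product. Primary screen at 25 uM in duplicate; hits run to 50 uM maximum; loss of signal versus DMSO.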

[14] = target: human Protein Tyrosine Phosphatase Non-receptor Type 9 (PTPN9), PTPN9 (gene 5780) (UniProt P43378); experiment: NVS_ENZ_hPTPN9: NovaScreen (NVS) Enzymatic Assay for human Protein Tyrosine Phosphatase Non-receptor Type 9 (PTPN9) (AID 2283209)
In short: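 Sf9-expressed enzyme in a cell-free assay, fluorescence read 1.33 h after dosing with mobility-shift separation of substrate and product. Tested at 25 uM in duplicate, then up to 50 uM; signal loss versus DMSO.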

[15] = target: human Protein Tyrosine Phosphatase Receptor Type M (PTPRM), PTPRM (gene 5797) (UniProt P28827); experiment: NVS_ENZ_hPTPRM: NovaScreen (NVS) Enzymatic Assay for human Protein Tyrosine Phosphatase Receptor Type M (PTPRM) (AID 2283215)
In short: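 Cell-free recombinant PTPRM with fluorogenic substrate; product separated from substrate by electrophoretic mobility shift and read by fluorescence, 1.33 h after dosing. Primary screen single concentration (25 uM) in duplicate; actives retested in concentration series; loss of signal versus DMSO.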

[16] = target: human Sirtuin 3 (SIRT3), SIRT3 (gene 23410) (UniProt Q9NTG7); experiment: NVS_ENZ_hSIRT3: NovaScreen (NVS) Enzymatic Assay for human Sirtuin 3 (SIRT3) (AID 2283222)
In short: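 Cell-free enzyme assay with recombinant protein and fluorescent substrate, product separated by electrophoretic mobility shift; read 1 hour after dosing. Screened in duplicate at 25 uM, then singleton concentration-response up to 50 uM; loss of signal versus DMSO.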

[17] = target: human Protein Tyrosine Phosphatase Non-receptor Type 1 (PTPN1), PTPN1 (gene 5770) (UniProt P18031); experiment: NVS_ENZ_hPTPN1: NovaScreen (NVS) Enzymatic Assay for human Protein Tyrosine Phosphatase Non-receptor Type 1 (PTPN1) (AID 2283201)
In short: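 Cell-free fluorogenic-substrate activity assay on recombinant enzyme, read 1.33 h after dosing by fluorescence and electrophoretic mobility shift; loss of signal vs DMSO baseline. Primary screen in duplicate at 25 uM, hits then run in concentration-response up to 50 uM.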

[18] = target: human Protein Tyrosine Phosphatase Non-receptor Type 6 (PTPN6), PTPN6 (gene 5777) (UniProt P29350); experiment: NVS_ENZ_hPTPN6: NovaScreen (NVS) Enzymatic Assay for human Protein Tyrosine Phosphatase Non-receptor Type 6 (PTPN6) (AID 2283210)
In short: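 Cell-free assay with recombinant PTPN6 expressed in SF9 cells, fluorescent substrate, product separated from substrate by electrophoretic mobility shift; read 1.33 hours after dosing. Primary screen in duplicate at 25 uM, actives retested in concentration series; DMSO baseline.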

[19] = target: human Tropomyosin Receptor Kinase A (TRKA), NTRK1 (gene 4914) (UniProt P04629); experiment: NVS_ENZ_hTrkA: NovaScreen (NVS) Enzymatic Assay for human Tropomyosin Receptor Kinase A (TRKA) (AID 2283224)
In short: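 Recombinant human TrkA activity read after 1 h by fluorescence with electrophoretic mobility shift separating substrate and product. Primary screen in duplicate at 25 uM; actives were rerun in concentration-response up to 50 uM. Loss of signal versus DMSO.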

Measured: AC50

human Protein Tyrosine Phosphatase Non-receptor Type 1 (PTPN1), PTPN1 (gene 5770), sequence (P18031 whole entry, looked up): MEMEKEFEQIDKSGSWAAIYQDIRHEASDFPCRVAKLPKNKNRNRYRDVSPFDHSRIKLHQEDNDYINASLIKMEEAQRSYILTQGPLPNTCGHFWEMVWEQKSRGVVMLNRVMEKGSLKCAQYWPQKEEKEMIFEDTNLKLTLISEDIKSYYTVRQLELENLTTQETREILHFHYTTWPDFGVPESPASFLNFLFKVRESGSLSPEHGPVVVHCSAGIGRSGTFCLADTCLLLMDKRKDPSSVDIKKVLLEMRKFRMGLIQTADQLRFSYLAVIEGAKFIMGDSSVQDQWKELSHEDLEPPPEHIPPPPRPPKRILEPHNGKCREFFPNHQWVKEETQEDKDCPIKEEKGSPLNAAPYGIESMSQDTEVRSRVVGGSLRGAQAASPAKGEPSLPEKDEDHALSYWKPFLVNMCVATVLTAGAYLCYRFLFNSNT
human Vascular Endothelial Growth Factor Receptor 1 (VEGFR1), FLT1 (gene 2321), sequence (P17948 whole entry, looked up): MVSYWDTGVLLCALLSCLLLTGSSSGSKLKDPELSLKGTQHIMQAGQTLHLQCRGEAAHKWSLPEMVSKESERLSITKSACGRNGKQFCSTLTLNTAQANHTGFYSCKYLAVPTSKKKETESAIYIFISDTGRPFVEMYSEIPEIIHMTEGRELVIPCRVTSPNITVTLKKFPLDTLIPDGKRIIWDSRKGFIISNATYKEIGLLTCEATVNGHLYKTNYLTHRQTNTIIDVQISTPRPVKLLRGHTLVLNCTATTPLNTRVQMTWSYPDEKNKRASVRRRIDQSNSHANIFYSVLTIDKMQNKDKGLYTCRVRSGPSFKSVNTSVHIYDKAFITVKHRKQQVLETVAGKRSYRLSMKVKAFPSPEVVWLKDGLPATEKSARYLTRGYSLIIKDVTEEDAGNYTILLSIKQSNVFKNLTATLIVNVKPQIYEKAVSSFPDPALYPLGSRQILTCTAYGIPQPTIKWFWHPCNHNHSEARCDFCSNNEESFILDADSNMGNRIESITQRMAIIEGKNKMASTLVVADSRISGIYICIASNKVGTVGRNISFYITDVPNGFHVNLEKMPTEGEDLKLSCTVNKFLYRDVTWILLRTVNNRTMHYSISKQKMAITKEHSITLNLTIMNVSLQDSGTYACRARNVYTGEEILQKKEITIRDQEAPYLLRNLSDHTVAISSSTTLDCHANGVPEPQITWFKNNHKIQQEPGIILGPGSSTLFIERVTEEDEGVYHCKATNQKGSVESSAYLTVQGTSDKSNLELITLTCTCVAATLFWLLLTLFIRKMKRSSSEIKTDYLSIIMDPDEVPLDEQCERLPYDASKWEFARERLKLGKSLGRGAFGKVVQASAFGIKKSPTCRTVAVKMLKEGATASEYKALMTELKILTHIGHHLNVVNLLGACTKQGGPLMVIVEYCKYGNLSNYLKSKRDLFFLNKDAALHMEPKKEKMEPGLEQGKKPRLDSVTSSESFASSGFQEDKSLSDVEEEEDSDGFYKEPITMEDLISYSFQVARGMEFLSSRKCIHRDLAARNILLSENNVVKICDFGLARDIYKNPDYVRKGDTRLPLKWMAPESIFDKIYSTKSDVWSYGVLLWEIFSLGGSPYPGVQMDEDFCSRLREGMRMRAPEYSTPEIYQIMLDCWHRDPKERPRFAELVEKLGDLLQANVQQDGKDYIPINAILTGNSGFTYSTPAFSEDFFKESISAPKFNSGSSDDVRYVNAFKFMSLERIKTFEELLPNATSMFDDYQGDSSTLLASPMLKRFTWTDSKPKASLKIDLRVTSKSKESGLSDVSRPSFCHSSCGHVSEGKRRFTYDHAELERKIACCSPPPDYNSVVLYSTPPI
Serine/threonine-protein phosphatase PP1-alpha catalytic subunit (Homo sapiens), sequence (P62136 whole entry, looked up): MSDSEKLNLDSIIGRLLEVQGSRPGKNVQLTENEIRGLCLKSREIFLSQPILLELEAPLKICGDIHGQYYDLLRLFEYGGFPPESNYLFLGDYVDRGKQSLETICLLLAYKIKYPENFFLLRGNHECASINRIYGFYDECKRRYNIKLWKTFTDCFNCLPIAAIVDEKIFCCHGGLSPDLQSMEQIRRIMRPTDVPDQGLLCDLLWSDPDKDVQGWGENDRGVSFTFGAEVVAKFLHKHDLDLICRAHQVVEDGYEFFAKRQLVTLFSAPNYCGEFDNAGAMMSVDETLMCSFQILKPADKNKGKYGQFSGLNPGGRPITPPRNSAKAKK
human Sirtuin 2 (SIRT2), SIRT2 (gene 22933), sequence (Q8IXJ6 whole entry, looked up): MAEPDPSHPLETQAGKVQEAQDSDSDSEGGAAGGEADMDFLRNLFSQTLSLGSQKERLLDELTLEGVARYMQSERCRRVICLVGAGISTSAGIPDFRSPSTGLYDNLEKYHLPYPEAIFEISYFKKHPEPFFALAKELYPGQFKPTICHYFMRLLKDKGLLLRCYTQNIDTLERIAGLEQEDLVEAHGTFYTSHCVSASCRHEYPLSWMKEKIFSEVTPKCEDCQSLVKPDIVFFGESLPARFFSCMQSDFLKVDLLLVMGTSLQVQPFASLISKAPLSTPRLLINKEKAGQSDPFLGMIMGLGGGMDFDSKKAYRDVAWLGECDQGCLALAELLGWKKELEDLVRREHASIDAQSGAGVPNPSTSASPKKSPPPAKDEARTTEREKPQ
Tyrosine-protein phosphatase non-receptor type 13 (Homo sapiens), sequence (Q12923 whole entry, looked up): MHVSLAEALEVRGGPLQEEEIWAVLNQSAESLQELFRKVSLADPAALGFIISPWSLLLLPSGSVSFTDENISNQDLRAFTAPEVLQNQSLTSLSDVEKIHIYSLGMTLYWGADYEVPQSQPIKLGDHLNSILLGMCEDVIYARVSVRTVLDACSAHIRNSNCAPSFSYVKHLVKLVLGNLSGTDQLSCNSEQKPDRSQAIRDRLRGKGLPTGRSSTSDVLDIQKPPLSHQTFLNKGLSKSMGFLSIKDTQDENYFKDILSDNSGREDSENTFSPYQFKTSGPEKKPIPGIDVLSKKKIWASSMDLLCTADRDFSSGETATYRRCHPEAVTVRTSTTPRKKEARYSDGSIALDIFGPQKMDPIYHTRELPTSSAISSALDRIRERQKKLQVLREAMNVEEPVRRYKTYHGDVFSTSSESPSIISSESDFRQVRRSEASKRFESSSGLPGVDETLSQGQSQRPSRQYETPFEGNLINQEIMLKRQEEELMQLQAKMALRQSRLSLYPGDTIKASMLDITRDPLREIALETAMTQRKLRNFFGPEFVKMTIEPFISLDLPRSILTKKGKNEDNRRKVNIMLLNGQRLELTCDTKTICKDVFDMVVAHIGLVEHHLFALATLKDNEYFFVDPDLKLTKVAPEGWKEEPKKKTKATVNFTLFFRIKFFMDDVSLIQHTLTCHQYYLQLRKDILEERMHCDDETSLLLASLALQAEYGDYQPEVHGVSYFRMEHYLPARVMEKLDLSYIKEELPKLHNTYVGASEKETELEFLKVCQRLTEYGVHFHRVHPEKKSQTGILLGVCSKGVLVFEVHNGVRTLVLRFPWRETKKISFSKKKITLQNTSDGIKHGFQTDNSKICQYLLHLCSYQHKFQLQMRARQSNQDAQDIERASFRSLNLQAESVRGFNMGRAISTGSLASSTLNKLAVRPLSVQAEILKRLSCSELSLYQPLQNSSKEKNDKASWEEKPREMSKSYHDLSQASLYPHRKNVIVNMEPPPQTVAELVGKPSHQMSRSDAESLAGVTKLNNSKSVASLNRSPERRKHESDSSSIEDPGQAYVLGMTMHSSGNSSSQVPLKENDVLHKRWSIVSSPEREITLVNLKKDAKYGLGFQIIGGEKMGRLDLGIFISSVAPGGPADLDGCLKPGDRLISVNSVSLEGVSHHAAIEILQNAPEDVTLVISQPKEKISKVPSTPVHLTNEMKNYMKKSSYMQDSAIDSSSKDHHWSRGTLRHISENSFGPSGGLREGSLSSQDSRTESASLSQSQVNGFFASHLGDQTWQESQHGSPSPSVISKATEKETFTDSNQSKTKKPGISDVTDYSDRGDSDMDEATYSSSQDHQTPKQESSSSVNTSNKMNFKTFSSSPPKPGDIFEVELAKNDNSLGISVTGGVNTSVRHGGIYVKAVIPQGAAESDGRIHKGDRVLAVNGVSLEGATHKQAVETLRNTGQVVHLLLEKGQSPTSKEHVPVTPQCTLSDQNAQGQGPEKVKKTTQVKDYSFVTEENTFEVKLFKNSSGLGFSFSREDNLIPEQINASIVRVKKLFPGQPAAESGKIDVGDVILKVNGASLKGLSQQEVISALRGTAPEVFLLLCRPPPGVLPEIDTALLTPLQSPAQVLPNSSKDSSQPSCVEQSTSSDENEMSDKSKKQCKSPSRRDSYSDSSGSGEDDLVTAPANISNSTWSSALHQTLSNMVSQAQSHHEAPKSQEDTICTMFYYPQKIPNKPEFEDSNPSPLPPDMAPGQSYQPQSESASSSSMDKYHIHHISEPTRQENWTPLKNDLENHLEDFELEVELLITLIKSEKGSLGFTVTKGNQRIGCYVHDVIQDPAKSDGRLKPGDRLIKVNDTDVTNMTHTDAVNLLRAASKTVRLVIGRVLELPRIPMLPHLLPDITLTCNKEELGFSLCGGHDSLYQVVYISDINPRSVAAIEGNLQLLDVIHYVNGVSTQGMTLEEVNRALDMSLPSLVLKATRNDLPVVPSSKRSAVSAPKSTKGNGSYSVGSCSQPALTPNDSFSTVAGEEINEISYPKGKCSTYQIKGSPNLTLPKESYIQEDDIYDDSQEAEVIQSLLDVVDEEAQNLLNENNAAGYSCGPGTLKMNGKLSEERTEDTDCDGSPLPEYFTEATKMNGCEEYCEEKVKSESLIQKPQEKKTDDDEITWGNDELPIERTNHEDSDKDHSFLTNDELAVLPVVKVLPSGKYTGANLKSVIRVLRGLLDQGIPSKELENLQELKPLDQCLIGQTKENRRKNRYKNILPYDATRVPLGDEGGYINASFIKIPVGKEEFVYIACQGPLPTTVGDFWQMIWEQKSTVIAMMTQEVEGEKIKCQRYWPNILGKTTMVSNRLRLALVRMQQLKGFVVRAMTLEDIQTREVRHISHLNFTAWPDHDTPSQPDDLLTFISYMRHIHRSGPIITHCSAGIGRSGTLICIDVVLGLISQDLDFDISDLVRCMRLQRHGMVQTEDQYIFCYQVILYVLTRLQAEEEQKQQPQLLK

c1ccc2cc3ccccc3cc2c1
inactive: [1]

CCCCCCCCN(C)C
inactive: [2] | [3] | [4]

CCCCCCCC/C=C\CCCCCCCC(=O)OC[C@@H](O)[C@H]1OC[C@H](O)[C@H]1O
inactive: [5] | [6] | [7] | [8] | [9] | [10] | [11] | [12]

Cc1ncc([C@@H](CCCCCCc2ccc3c(n2)NCCC3)CC(=O)O)cn1
inactive: [5] | [6] | [13] | [14] | [9] | [15] | [10] | [16]
active: [8] 18.6 µM

O=C(NO)C1(NS(=O)(=O)c2ccc(Oc3ccc(F)cc3)cc2)CCOCC1
inactive: [2] | [17] | [7] | [12]

OCCOCCOCCO
inactive: [5] | [6] | [18]

c1ccc(C(O[C@@H]2CCCN(CCc3ccc4c(c3)OCO4)C2)c2ccccc2)cc1
inactive: [3]
active: [4] 4.09 µM

Cc1nc(-c2ccccn2)ncc1C(=O)Nn1cc(C)c2cc(F)ccc21
active: [1] 33.8 µM
inactive: [17] | [5] | [6] | [13] | [14] | [15] | [10] | [19] | [12]

CCc1cccc(CC)c1N
inactive: [17]

OC(CCl)CCl
inactive: [1]

C[C@]12C=CC(=O)C=C1CC[C@H]1[C@@H]3C[C@@H](O)[C@](O)(C(=O)CO)[C@@]3(C)C[C@H](O)[C@@]12F
inactive: [3] | [18]

From PubChem BioAssay (EPA / NIEHS)
